# Reference: the supplement of paper PMC8728848
# The entries come from a sample that favours the strongest signals as a whole.
# B1: GNL (Galanthus nivalis) (protein)
# chain: MGHHHHHHHHYGTLENGHWLMVGMSIFSKDRTVELRMQDDGKLAIYYNDHCAWQSTAQQVNNAKGAVMQGDGNFCIYDKNGKATWHTNTAAPSGDSHTFVSVQDDGNLVLYKNNGATPIWSSKSNK
# Assays:
# Assay in all cases: glycan array binding signal (z-score within array); higher = stronger binding
# Conditions in all cases: glycan notation: IUPAC condensed, linker removed
# [1] = biological target: Glc(a1-6)Glc(a1-6)Glc(a1-6)Glc
# How it was run: (§1)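 The Consortium for Functional Glycomics database supplied 3228 glycan arrays, of which those lacking an available protein sequence were dropped. The binding signal, a within-array Z-score, was averaged across arrays of the same protein sequence and across linkers. Negative scores can be read as non-binding.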
# [2] = biological target: GlcNAc(a1-4)Gal(b1-4)GlcNAc
# How it was run: as §1
# [3] = biological target: GlcNAc(a1-4)Gal(b1-4)GlcNAc(b1-3)Gal(b1-4)[Fuc(a1-3)]GlcNAc(b1-3)Gal(b1-4)[Fuc(a1-3)]GlcNAc
# How it was run: as §1
# [4] = biological target: GlcNAc(b1-2)Man(a1-3)[GlcNAc(b1-2)Man(a1-6)]Man(b1-4)GlcNAc(b1-4)GlcNAc
# How it was run: as §1
# [5] = biological target: GlcNAc(b1-2)[GlcNAc(b1-4)]Man(a1-3)[GlcNAc(b1-4)][GlcNAc(b1-2)[GlcNAc(b1-6)]Man(a1-6)]Man(b1-4)GlcNAc(b1-4)GlcNAc
# How it was run: as §1
# [6] = biological target: GlcNAc(b1-3)Gal(b1-4)GlcNAc
# How it was run: as §1
# [7] = biological target: GlcNAc(b1-3)Gal(b1-4)GlcNAc(b1-2)Man(a1-3)[GlcNAc(b1-3)Gal(b1-4)GlcNAc(b1-2)Man(a1-6)]Man(b1-4)GlcNAc(b1-4)GlcNAc
# How it was run: as §1
# [8] = biological target: GlcNAc(b1-3)Gal(b1-4)GlcNAc(b1-3)GalNAc
# How it was run: as §1
# [9] = biological target: GlcNAc(b1-3)Gal(b1-4)GlcNAc(b1-6)[GlcNAc(b1-3)]Gal(b1-4)GlcNAc
# How it was run: as §1
# [10] = biological target: GlcNAc(b1-4)GlcNAc(b1-4)GlcNAc(b1-4)GlcNAc(b1-4)GlcNAc(b1-4)GlcNAc
# How it was run: as §1
# [11] = biological target: GlcNAc6S(b1-3)Gal(b1-4)GlcNAc
# How it was run: as §1
# [12] = biological target: Man(a1-2)Man(a1-3)Man
# How it was run: as §1
# [13] = biological target: Man(a1-3)[Man(a1-6)]Man(a1-6)[Man(a1-3)]Man(b1-4)GlcNAc(b1-4)GlcNAc
# How it was run: as §1
# [14] = biological target: Neu5Ac(a2-3)Gal(b1-3)GlcNAc(b1-2)Man
# How it was run: as §1
# [15] = biological target: Neu5Ac(a2-3)Gal(b1-3)GlcNAc(b1-2)Man(a1-3)[GlcNAc(b1-4)][Neu5Ac(a2-3)Gal(b1-3)GlcNAc(b1-2)Man(a1-6)]Man(b1-4)GlcNAc(b1-4)GlcNAc
# How it was run: as §1
# [16] = biological target: Neu5Ac(a2-3)Gal(b1-3)GlcNAc(b1-3)Gal(b1-3)GlcNAc
# How it was run: as §1
# [17] = biological target: Neu5Ac(a2-3)Gal(b1-3)[Fuc(a1-4)]GlcNAc(b1-3)Gal(b1-4)[Fuc(a1-3)]GlcNAc
# How it was run: as §1
# [18] = biological target: Neu5Ac(a2-3)Gal(b1-3)[Neu5Ac(a2-6)]GlcNAc(b1-3)[Fuc(a1-3)[Gal(b1-4)]GlcNAc(b1-6)]Gal(b1-4)Glc
# How it was run: as §1
# [19] = biological target: Neu5Ac(a2-3)Gal(b1-3)]Neu5Ac(a2-3)Gal(b1-4)]GlcNAc
# How it was run: as §1
# [20] = biological target: Neu5Ac(a2-3)Gal(b1-4)GlcNAc(b1-2)Man(a1-3)[GlcNAc(b1-4)][Neu5Ac(a2-3)Gal(b1-4)GlcNAc(b1-2)Man(a1-6)]Man(b1-4)GlcNAc(b1-4)GlcNAc
# How it was run: as §1
# [21] = biological target: Neu5Ac(a2-3)Gal(b1-4)GlcNAc(b1-2)[Neu5Ac(a2-3)Gal(b1-4)GlcNAc(b1-6)]Man(a1-6)[Neu5Ac(a2-3)Gal(b1-4)GlcNAc(b1-2)Man(a1-3)]Man(b1-4)GlcNAc(b1-4)GlcNAc
# How it was run: as §1
# [22] = biological target: Neu5Ac(a2-3)Gal(b1-4)GlcNAc(b1-6)[Neu5Ac(a2-3)Gal(b1-3)]GalNAc
# How it was run: as §1
# [23] = biological target: Neu5Ac(a2-3)Gal(b1-4)[Fuc(a1-3)]GlcNAc(b1-2)Man
# How it was run: as §1
# [24] = biological target: Neu5Ac(a2-3)GalNAc
# How it was run: as §1
# [25] = biological target: Neu5Ac(a2-6)Gal(b1-4)GlcNAc(b1-2)Man(a1-3)[Man(a1-6)]Man(b1-4)GlcNAc(b1-4)GlcNAc
# How it was run: as §1
# [26] = biological target: Neu5Ac(a2-6)Gal(b1-4)GlcNAc(b1-2)Man(a1-6)[GlcNAc(b1-2)Man(a1-3)]Man(b1-4)GlcNAc(b1-4)GlcNAc
# How it was run: as §1
# [27] = biological target: Neu5Ac(a2-6)Gal(b1-4)GlcNAc(b1-3)Gal(b1-4)GlcNAc(b1-6)[Gal(b1-3)]GalNAc
# How it was run: as §1
# [28] = biological target: Neu5Ac(a2-6)Gal(b1-4)GlcNAc(b1-6)GalNAc
# How it was run: as §1
# [29] = biological target: Neu5Ac(a2-6)Gal(b1-4)GlcNAc(b1-6)[Gal(b1-3)]GalNAc
# How it was run: as §1
# [30] = biological target: Neu5Ac(a2-8)Neu5Ac
# How it was run: as §1
# [31] = biological target: Neu5Ac(a2-8)Neu5Ac(a2-3)Gal(b1-3)GalNAc(b1-4)[Neu5Ac(a2-3)]Gal(b1-4)Glc
# How it was run: as §1
# [32] = biological target: Neu5Gc(a2-8)Neu5Gc(a2-6)Gal(b1-4)GlcNAc
# How it was run: as §1
binder,measurement,setting,value
B1,glycan array binding signal (z-score),[1],-0.121
same,glycan array binding signal (z-score),[2],-0.25
same,glycan array binding signal (z-score),[3],-0.175
same,glycan array binding signal (z-score),[4],8.74
same,glycan array binding signal (z-score),[5],-0.284
same,glycan array binding signal (z-score),[6],-0.226
same,glycan array binding signal (z-score),[7],0.679
same,glycan array binding signal (z-score),[8],-0.013
same,glycan array binding signal (z-score),[9],-0.255
same,glycan array binding signal (z-score),[10],-0.24
same,glycan array binding signal (z-score),[11],-0.28
same,glycan array binding signal (z-score),[12],-0.18
same,glycan array binding signal (z-score),[13],-0.2
same,glycan array binding signal (z-score),[14],-0.208
same,glycan array binding signal (z-score),[15],-0.228
same,glycan array binding signal (z-score),[16],-0.212
same,glycan array binding signal (z-score),[17],-0.191
same,glycan array binding signal (z-score),[18],-0.137
same,glycan array binding signal (z-score),[19],-0.172
same,glycan array binding signal (z-score),[20],-0.295
same,glycan array binding signal (z-score),[21],-0.159
same,glycan array binding signal (z-score),[22],-0.286
same,glycan array binding signal (z-score),[23],-0.295
same,glycan array binding signal (z-score),[24],-0.251
same,glycan array binding signal (z-score),[25],5.43
same,glycan array binding signal (z-score),[26],5.03
same,glycan array binding signal (z-score),[27],-0.216
same,glycan array binding signal (z-score),[28],-0.235
same,glycan array binding signal (z-score),[29],-0.133
same,glycan array binding signal (z-score),[30],-0.189
same,glycan array binding signal (z-score),[31],-0.285
same,glycan array binding signal (z-score),[32],-0.194
